Results filed as inconclusive are left out. A number with no mark means an inactive call. Calls come from the whole dose curve; as a rule, active = well fitted inhibition curve with a large enough effect in the signal ratio in the repeat runs (not every such curve was filed as active); inconclusive = weak or mixed curves, or effect the other way; inactive = no such curve, though single readings can be large or run the other way; the % refers to the signal ratio.
Target: Peroxisome proliferator-activated receptor delta (Homo sapiens) (UniProt Q03181)
Sequence (Q03181 whole entry, looked up): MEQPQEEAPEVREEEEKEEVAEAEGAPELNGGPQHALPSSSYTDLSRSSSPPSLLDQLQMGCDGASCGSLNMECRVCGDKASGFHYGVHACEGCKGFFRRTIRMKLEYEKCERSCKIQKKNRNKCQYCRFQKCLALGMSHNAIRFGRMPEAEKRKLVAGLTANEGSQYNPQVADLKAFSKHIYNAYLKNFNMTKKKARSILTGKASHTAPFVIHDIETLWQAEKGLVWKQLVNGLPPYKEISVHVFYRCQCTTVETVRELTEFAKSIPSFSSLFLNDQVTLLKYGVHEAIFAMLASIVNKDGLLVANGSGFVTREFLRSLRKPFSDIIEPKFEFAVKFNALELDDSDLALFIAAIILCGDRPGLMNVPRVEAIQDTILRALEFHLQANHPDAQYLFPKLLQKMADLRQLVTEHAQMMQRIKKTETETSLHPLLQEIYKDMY
Test: qHTS assay to identify small molecule antagonists of the peroxisome proliferator-activated receptor delta (PPARd) signaling pathway (AID 743215);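 note: cells stimulated with agonist L165041 at 300 nM final during compound exposure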
Conditions: HEK293H PPARd-UAS-bla, beta-lactamase FRET ratio, antagonist, 17 h; series mostly up to 62 µM; ratio activity, negative = inhibition: at the top concentration
Description: U.S. Tox21 Program National Center for Advancing Translational Sciences [NCATS] NIH Chemical Genomics Center [NCGC] U.S. Environmental Protection Agency [EPA] National Institutes of Environmental Health Sciences [NIEHS] National Toxicology Program [NTP] U.S. Food and Drug Administration [FDA] Tox21 Assay Overview: The peroxisome proliferator-activated receptors (PPARs) are lipid-activated transcription factors of the nuclear receptor superfamily with three distinct subtypes namely PPAR alpha, PPAR delta (PPARd) and PPAR gamma. All these subtypes heterodimerizes with Retinoid X receptor (RXR) and have different physiological functions. […] To identify the compounds that inhibit PPAR-delta signaling, GeneBLAzer PPAR delta UAS-bla HEK293H cell line (Invitrogen, Carlsbad, CA, USA) containing a beta-lactamase reporter gene under the control of an Upstream Activator Sequence (UAS) was used to screen the Tox21 compound library.
Tox21 Assay Protocol Summary: PPARd-bla cells were dispensed at 3000 cells/5uL/well in 1536-well black wall/clear bottom plates using a Multidrop Combi (Thermo Fisher Scientific, Waltham, MA) dispenser. After the assay plates were incubated at 37 C and 5% CO2 for 5 h, 23 nL of compounds dissolved in DMSO, positive controls or DMSO only was transferred to the assay plate by a Pintool station (Kalypsys, San Diego, CA), followed by addition of 1ul L165041 (300 nM, final concentration in the wells). The assay plates were incubated at 37 C for 17 h, and then 1 uL of LiveBLAzerTM B/G FRET substrate was added using a Bioraptr Flying Reagent Dispenser (FRD) workstation (Beckman Coulter, Indianapolis, IN, USA). The assay plates were incubated at room temperature for 2 h and fluorescence intensity was measured by an Envision plate reader (PerkinElmer, Shelton, CT).
% is set by controls: 0 for no effect and ±100 for the full control effect.

Compound | ratio activity, negative = inhibition
CC(C)COCC(CN(Cc1ccccc1)c1ccccc1)N1CCCC1 (stereo not given) | -8.1%
O=C(O)CCc1nc(-c2ccccc2)c(-c2ccccc2)o1 | 4.63%
CC(O)c1ccccc1 (stereo not given) | -23.4% [at 80.4 µM]
O=C(O)CCCCCCCCCCCBr | 5.55%
Clc1cc(Cl)nc(Cl)n1 | -10.6% [at 80.4 µM]
CCOC(=O)[C@H](CCc1ccccc1)N[C@@H](C)C(=O)N(CC(=O)O)C1Cc2ccccc2C1 | 1.62%
CCCCCC#CC(=O)OC | -19.2%
CCC1(CO)COCOC1 | -27.7%
O=C(OC(=O)c1ccccc1)c1ccccc1 | -0.542% [at 80.4 µM]
C(=C\c1ccccc1)/c1ccccc1 | -9.97% [at 80.4 µM]
CN1C(C(=O)Nc2ccccn2)=C(O)c2sccc2S1(=O)=O | 3.52%
CC(=O)OCC[N+](C)(C)C | -0.874%
C=CCc1ccccc1OCC(O)CNC(C)C (stereo not given) | 3.5%
O=C=Nc1ccc(Cl)c(Cl)c1 | 5.31%
O[C@@H]1CO[C@H]2[C@@H]1OC[C@@H]2O | 8.38%
CO/N=C(/C(=O)N[C@@H]1C(=O)N2C(C(=O)O)=C(COC(N)=O)CS[C@H]12)c1ccco1 | 1.65%
COc1ccc(OC(=O)N(CC(=O)O)Cc2ccc(OCCc3nc(-c4ccccc4)oc3C)cc2)cc1 | -0.699%
CCCC(C(=O)OCCN(CC)CC)(c1ccccc1)c1ccccc1 | -8.32%
CCCCC(CC)CN (stereo not given) | -8.65% [at 80.4 µM]
COc1cc(N)c(Cl)cc1C(=O)NC1CCN(CCCOc2ccc(F)cc2)CC1OC (stereo not given) | -0.54%

Compound | ratio activity, negative = inhibition
C1COC1 | 2.33%
CCn1cc(C(=O)O)c(=O)c2cc(F)c(N3CCNCC3)cc21 | 0.195%
CC(CN(C)C)C(C)(O)Cc1ccc(Cl)cc1 (stereo not given) | -12.6%
CO[C@]1(NC(=O)CSC(F)F)C(=O)N2C(C(=O)O)=C(CSc3nnnn3CCO)CO[C@H]21 | -7.25%
O=c1[nH]ncc2ccccc12 | 0.446%
CN(C(=O)CN(CCO)CC(=O)N(C)C(C)(C)Cc1ccccc1)C(C)(C)Cc1ccccc1 | -16.9%
COC(=O)CS | -11.5%
COc1ccccc1Oc1c(NS(=O)(=O)c2ccc(C(C)(C)C)cc2)nc(-c2ncccn2)nc1OCCO | -23.3%
CCOC(C)=O | -2.62% [at 80.4 µM]
CCOC(=O)c1ccc(OCCN2C[C@H](O)[C@@H](O)[C@H](O)[C@H]2CO)cc1 | -6.54%
Cc1ccccc1N=C(N)Nc1ccccc1C | -5.26%
C=C(C)C(=O)OCCCCCCCCCCCCC | -6.97%
O=C1Cc2cc(Cl)ccc2N1 | -1.56%
CCCC(=O)C(=O)O | 9.12%
O=Cc1c2ccccc2c(Cl)c2ccccc12 | -2.59%
C=C(C)C(=O)OCCOCCOC(=O)C(=C)C | -4.32%
O=C1c2ccccc2C(=O)C1c1nc2ccccc2c(Br)c1O | -0.68%
CCC1CO1 (stereo not given) | 15%
CN1CCCN=C1COC(=O)C(O)(c1ccccc1)C1CCCCC1 (stereo not given) | -15.5%
c1csc(SSc2cccs2)c1 | -14.1%
